According to PubChem BioAssay:

Test: modulation of C. elegans fzo-1 (AID 1259413);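 also: fzo-1 mutant C. elegans worms in liquid wells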
Details: C. elegans fzo-1 modulator screen, mean read-out; active compounds read high; call rule not given here

Mean signal, inactive:
COCCCOc1ccnc(CS(=O)c2nc3ccccc3[nH]2)c1C (centres undefined) 232, N=c1nc(N2CCCCC2)cc(N)n1O 252, CC(C)NCC(O)COc1cccc2[nH]ccc12 (centres undefined) 248, CCn1cc(C(=O)O)c(=O)c2ccc(C)nc21 268, CN(C)C(=O)C(CCN1CCC(O)(c2ccc(Cl)cc2)CC1)(c1ccccc1)c1ccccc1 201, Cc1cc(NS(=O)(=O)c2ccc(N)cc2)no1 252, CCCC(CCC)C(=O)O 274, O=C1CN(/N=C/c2ccc([N+](=O)[O-])o2)C(=O)N1 245, COc1cc(Cc2cnc(N)nc2N)cc(OC)c1OC 243, COC(=O)C1=C(C)NC(C)=C(C(=O)OCCN(C)Cc2ccccc2)C1c1cccc([N+](=O)[O-])c1 (centres undefined) 246, O=C(CCCN1CCC(O)(c2ccc(Cl)cc2)CC1)c1ccc(F)cc1 271, CC(C)(C)NCC(O)c1ccc(O)c(CO)c1 (centres undefined) 230, COc1ccc2cc([C@H](C)C(=O)O)ccc2c1 264, COc1c2occc2cc2ccc(=O)oc12 248, NC(=O)c1cccnc1 256, CN/C(=C\[N+](=O)[O-])NCCSCc1ccc(CN(C)C)o1 267, CNCCCN1c2ccccc2CCc2ccccc21 181, CN1C(=O)CC[C@H]1c1cccnc1 242, CCCC(=O)Nc1ccc(OCC(O)CNC(C)C)c(C(C)=O)c1 (centres undefined) 238
